Compound activity: PubChem, several laboratories
Efflux pump inh – inhibitors of Candida antifungal efflux pumps expressed in yeast. inhibition, % at 10 µM. S. cerevisiae Candida pump triplex, Nile Red efflux. 0.44% of 330,000 active;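 active = plate passing quality check with inhibition over a set limit, or well fluorescence over plate mean plus 4 SD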;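 note: Nile Red retained in pooled yeast measured as flow cytometry median fluorescence; 0% = buffer negative control and 100% = Enniatin B positive control; higher means more Nile Red kept so more efflux inhibition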
PHOSPHO1 inh – inhibitors of human PHOSPHO1 phosphatase; Q8TCT1; recombinant PHOSPHO1, absorbance phosphatase assay; inhibition, % at 13.3 µM; 1.1% of 290,000 active; in the data active = inhibition above about 60%
Target sequence (Q8TCT1 whole entry, looked up): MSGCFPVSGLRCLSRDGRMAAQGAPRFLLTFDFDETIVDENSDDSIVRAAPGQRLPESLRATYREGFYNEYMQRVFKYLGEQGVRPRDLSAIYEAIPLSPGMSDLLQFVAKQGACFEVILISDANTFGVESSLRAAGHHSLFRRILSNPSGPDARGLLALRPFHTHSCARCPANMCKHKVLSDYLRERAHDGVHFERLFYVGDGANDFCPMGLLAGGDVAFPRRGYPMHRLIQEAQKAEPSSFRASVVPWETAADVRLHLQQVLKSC
Cl transport mod – modulates chloride dependent transport by human KCC2. Q9H2X9. KCC2 cells, thallium flux FluoZin-2 fluorescence. B-score of Tl+ flux slope (higher = more flux/activation; lower = inhibition) at 10 µM. 2.2% of 190,000 active;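 active = thallium flux slope and its plate-corrected score both differing from the plate sample mean at a set confidence after two filtering rounds, in either direction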;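 note: slope of fluorescence scaled to starting intensity during 10 to 20 s after thallium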
Calb FLC – affects C. albicans growth with fluconazole; growth inhibition, % (no concentration beside the values); AID 1979; 0.57% of 300,000 active; C. albicans CaCi-2 (fluconazole-resistant clinical isolate) + fluconazole, Alamar Blue growth, 48 h;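 active = growth inhibition above about 58% in most replicates, limit read from the data, passing the limit was not always enough; inconclusive = exactly half the replicates above a set limit; inactive = most replicates below a set limit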;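 note: all wells also contain fluconazole at 8 µg/ml as a sub-toxic cotreatment; 0% = median of DMSO wells and 100% = median of geldanamycin control wells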
H9c2 protect – protects H9c2 cardiomyocytes from peroxide injury | H2O2 injury protection, ATPLite, 2 h | protection from H2O2 cell death, % at 20 µM | 0.63% of 360,000 active;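 active = compounds giving at least 50% protection of heart cells from peroxide-induced death in the single-dose screen, raw or plate-pattern-corrected value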;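 note: 0% = DMSO wells with peroxide and 100% = DMSO wells without peroxide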
KCC2 secondary – confirmation of human KCC2 transport modulators | shares compounds with Cl transport mod | HEK293-KCC2, thallium flux, FluoZin2 fluorescence; active compounds read high | AID 1713 | normalised thallium flux (F/F0 slope) at 10 µM | 15% of 3,700 active;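 active = thallium flux slope above the same plate's solvent-only control mean plus 3 SD; inconclusive = the two replicate wells disagree; inactive = no significant difference from solvent-only control wells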
KCC2 bumet counter – bumetanide-insensitive thallium flux in KCC2 cells with ouabain, counter-screen. shares compounds with Cl transport mod. HEK293-KCC2 + bumetanide/ouabain, thallium flux FluoZin2; active compounds read high. normalized thallium flux at 10 µM. 49% of 3,700 active. AID 1714;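 active = thallium entry rate above the same plate's blocked-transporter control wells by more than 3 SD; inconclusive = the two repeat wells disagree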;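 note: raw slope of fluorescence over initial fluorescence between 10 and 20 s after thallium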
KCC2 secondary2 – KCC2 (human) modulation, second secondary assay. AID 1715. shares compounds with Cl transport mod. normalized thallium flux at 10 µM. 23% of 3,700 active. HEK293-KCC2, thallium flux FluoZin2 fluorescence; actives lie on both sides; F/F0 rise rate, 10–20 s post-thallium;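 active = thallium flux slope more than 3 SD above or below the plate's solvent-only control mean, mostly below; inconclusive = the two repeat wells disagreed; inactive = no significant shift from solvent-only controls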;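 note: raw slope with 0.1% DMSO as baseline and bumetanide as block control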
HEK293 Tl flux – parental HEK flux effect, counter-screen. 46% of 3,700 active. AID 1716. shares compounds with Cl transport mod. thallium flux rate (normalised fluorescence) at 10 µM. HEK293 parental cells, thallium flux FluoZin2, ouabain; baseline-ratio fluorescence slope, 10–20 s after thallium;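 active = thallium flux rate significantly above the same plate's solvent-only control wells, beyond their mean plus 3 SD; inconclusive = the two replicate wells gave conflicting results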
KCC2 retest ouab – KCC2 (human) modulation, ouabain retest | shares compounds with Cl transport mod | HEK293-KCC2, thallium flux FluoZin2 fluorescence; bidirectional: low = inhibitor, high = activator | raw Tl+ flux slope (below DMSO = inhibition, above = activation) at 10 µM | 48% of 3,700 active;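 active = thallium flux slope beyond 3 SD from same-plate DMSO control mean in most replicates, usually higher, sometimes lower; inconclusive = repeat tests gave conflicting results; inactive = no significant difference from controls in most replicates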;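 note: slope of initial-normalized fluorescence between seconds 10 and 20 after thallium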
HEK counter2 – acts in parental HEK cells, second KCC2 counter-screen. shares compounds with Cl transport mod. HEK293 parental, thallium flux FluoZin-2 fluorescence slope. thallium flux slope at 10 µM. 33% of 3,700 active;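 active = thallium flux slope above the same plate's solvent-control mean plus 3 SD in both duplicate wells; inconclusive = duplicate wells that disagreed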;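 note: run without ouabain in cells lacking the KCC2 cotransporter; slope of fluorescence scaled to its starting value between 10 and 20 s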
The depositor's hits bear a star. The list is not random: actives were taken first. Their share in the collection is about 3.3%.

For O=C(c1cc(COc2ccc(F)cc2Cl)on1)N1CCC(c2ccncc2)CC1 the results were Efflux pump inh 0, PHOSPHO1 inh 5, Cl transport mod -6.3*, Calb FLC 26, H9c2 protect -27, KCC2 secondary 0.008, KCC2 bumet counter 0.0054, KCC2 secondary2 0.035, HEK293 Tl flux 0.0036, KCC2 retest ouab 0.014* and HEK counter2 0.011.
For c1ccc(-c2ccc(-n3ccnc3)cc2)cc1 the results were Efflux pump inh 0, PHOSPHO1 inh -6, Calb FLC -30, H9c2 protect -4, KCC2 secondary 0.009, KCC2 bumet counter 0.0055, KCC2 secondary2 inconclusive, HEK293 Tl flux 0.0035, KCC2 retest ouab 0.017* and HEK counter2 0.01.
Screening NC1=NC[C@H](c2ccccc2)N1CCc1cccc(F)c1 returned Efflux pump inh 0, PHOSPHO1 inh 25, Cl transport mod 0.0043, Calb FLC 3 and H9c2 protect -5.
Oc1ccc(CNc2ccccc2)c2cccnc12 was read as Efflux pump inh 0, PHOSPHO1 inh 51, Cl transport mod -0.36, Calb FLC 4 and H9c2 protect 33.
For O=S(=O)(Nc1nc2ccccc2nc1Nc1ccc2c(c1)OCO2)c1ccccc1 the results were Efflux pump inh 0, PHOSPHO1 inh 3, Cl transport mod -0.42, Calb FLC -17 and H9c2 protect -11.
Cc1ccc(C(=O)NC(=S)c2c(C)cc3ccccn23)cc1 was read as H9c2 protect 2.
For C=CC[C@H]1C(C(=O)OCC)=CC[C@@H](c2ccccc2)N1S(=O)(=O)c1ccc(C)cc1 the results were H9c2 protect -5.
For O=C(NCc1ccc(F)cc1)c1noc2c1CCCCC2 the results were PHOSPHO1 inh 12, Cl transport mod -0.73, Calb FLC 0 and H9c2 protect 1.
For CCCn1c(O)c(N=Nc2ccc3ccccc3n2)c2ccccc21 the results were Efflux pump inh 0, PHOSPHO1 inh 11, Cl transport mod -5*, Calb FLC -26, H9c2 protect 10, KCC2 secondary 0.01, KCC2 bumet counter 0.011*, KCC2 secondary2 0.03, HEK293 Tl flux 0.0087*, KCC2 retest ouab 0.021 and HEK counter2 0.011.
For Fc1ccccc1-c1nc(-c2ccc(Br)o2)no1 the results were Efflux pump inh 0, PHOSPHO1 inh 24, Calb FLC -8 and H9c2 protect -16.
`Cc1cccc(N2CCN(C(=O)Cn3ccc4ccccc4c3=O)CC2)c1C` gave Efflux pump inh 0, PHOSPHO1 inh 0, Cl transport mod -4.5*, Calb FLC -8, H9c2 protect 7, KCC2 secondary 0.007, KCC2 bumet counter 0.0041, KCC2 secondary2 0.023*, HEK293 Tl flux 0.0069, KCC2 retest ouab 0.016* and HEK counter2 0.0097.
C/C(=N\Nc1ccc2nncn2n1)c1ccco1 was read as Efflux pump inh 0, PHOSPHO1 inh 41, Cl transport mod 1.8, Calb FLC 0 and H9c2 protect 8.
For Cc1[nH]c(=S)sc1Cc1ccc(F)cc1 the results were Efflux pump inh 0, PHOSPHO1 inh -5, Cl transport mod 40*, Calb FLC -6, H9c2 protect -14, KCC2 secondary 0.0056, KCC2 bumet counter 0.12*, KCC2 secondary2 0.084*, HEK293 Tl flux 0.089*, KCC2 retest ouab 0.1* and HEK counter2 0.067*.
`O=C(NNC(=O)c1ccc(-c2ccccc2)cc1)c1ccccc1` gave Efflux pump inh 0, PHOSPHO1 inh -6, Cl transport mod -3.7*, Calb FLC -1, H9c2 protect -8, KCC2 secondary 0.0071, KCC2 bumet counter inconclusive, KCC2 secondary2 0.028, HEK293 Tl flux 0.0074, KCC2 retest ouab 0.016 and HEK counter2 inconclusive.
`CCN(CC)S(=O)(=O)c1ccc(Cl)c(OC)c1` gave Efflux pump inh 0, PHOSPHO1 inh -16, Calb FLC -16, H9c2 protect 0, KCC2 secondary 0.008, KCC2 bumet counter 0.0051, KCC2 secondary2 0.029, HEK293 Tl flux 0.0065, KCC2 retest ouab 0.02 and HEK counter2 0.0087.
CC1=CCCC(C)(C)C1/C=C/C(C)=N/NC(=O)c1ccncc1 (centres undefined) was read as Efflux pump inh 0, PHOSPHO1 inh 24, Cl transport mod 5.3*, Calb FLC -5, H9c2 protect 12, KCC2 secondary inconclusive, KCC2 bumet counter 0.046*, KCC2 secondary2 0.032, HEK293 Tl flux 0.016*, KCC2 retest ouab inconclusive and HEK counter2 0.012*.
For N#C/C(=C\c1ccc(N2CCOCC2)o1)C(=O)Nc1ccc(O)cc1 the results were Efflux pump inh 0, PHOSPHO1 inh 30, Cl transport mod inactive, Calb FLC 39 and H9c2 protect 3.
For COc1ccc(C)cc1NC(=O)C1CCN(S(=O)(=O)c2cccs2)CC1 the results were Efflux pump inh 0, PHOSPHO1 inh 24, Calb FLC 3 and H9c2 protect -3.
Screening C=CCN(CC=C)C(=S)NC(=O)Cc1cccc2ccccc12 returned Efflux pump inh 0, PHOSPHO1 inh -27, Calb FLC -15, H9c2 protect 3, KCC2 secondary 0.043*, KCC2 bumet counter 0.15*, KCC2 secondary2 0.061*, HEK293 Tl flux 0.1*, KCC2 retest ouab 0.13* and HEK counter2 0.054*.
